From PubChem BioAssay
An excerpt weighted towards active compounds, which were near 12% of everything screened.
JMJD2A Tudor inh: qHTS Assay for Inhibitors of JMJD2A-Tudor Domain | AID 504339, 2011 | Potency, µM (doses to about 114 µM), for inactives: at the top dose activity change, negative = inhibition, most hits filed as inhibitors | 390,000 compounds, 4.4% hits | AlphaScreen JMJD2A-Tudor / H3K4me3 peptide binding | Lysine-specific demethylase 4A (Homo sapiens), O75164; note: potency is the fitted concentration of half-maximal effect; % is set by controls: 0 for no effect and ±100 for the full control effect; nearly all actives have a fitted effect of over 50% in size
HP1b binding inh: HTS for Inhibitors of HP1-beta Chromodomain Interactions with Methylated Histone Tails; Chromobox protein homolog 1 (Homo sapiens), P83916; AlphaScreen HP1-beta / biotin-H3K9me3 peptide binding; Potency, µM (series often up to 114 µM), for inactives: top-dose activity change, negative = inhibition, usual class: inhibitors; 390,000 compounds, 0.56% hits; AID 540317, 2011; note: potency is the fitted concentration of half-maximal effect; nearly all actives have a fitted effect of over 70% in size
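Compound inhibition of the preformed complex between 50 nM HP1-beta and 50 nM biotinylated H3K9me3 peptide was read by AlphaScreen. Buffer was PBS pH 7.4 with 0.01% Tween-20. Incubations ran 30 min at room temperature, with 10 ug/mL donor/acceptor beads.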
G9a block: qHTS Assay for Inhibitors of Histone Lysine Methyltransferase G9a; Potency, µM (series often up to 102 µM), inactives show at the highest dose activity, negative = inhibition, actives largely listed as inhibitors; Histone-lysine N-methyltransferase EHMT2 (Homo sapiens), Q96KQ7; 350,000 compounds, 8.8% hits; AID 504332, 2011; G9a H3K9 monomethylation, AlphaScreen, 2 h; note: potency is the fitted concentration of half-maximal effect; % is set by controls: 0 for no effect and ±100 for the full control effect; nearly all actives have a fitted effect of over 75% in size
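Quantitative HTS format: methyltransferase activity on a biotin-tagged H3K9 peptide is measured by AlphaScreen, using a rabbit anti-monomethyl-H3K9 antibody with streptavidin donor and anti-IgG acceptor beads. Final levels are 20 nM enzyme, 500 nM peptide, 20 uM SAM; 2 h RT.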
BAZ2B inh: qHTS Assay for Inhibitors of BAZ2B. AlphaScreen BAZ2B-H3K14Ac peptide displacement. AID 504333, 2011. Potency, µM (highest dose often 114 µM), inactives show at the highest dose activity change, negative = inhibition, actives largely listed as inhibitors. 360,000 compounds, 4.4% hits; note: potency is the fitted concentration of half-maximal effect; % is set by controls: 0 for no effect and ±100 for the full control effect; nearly all actives have a fitted effect of over 60% in size
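BAZ2B 50 nM plus b-H3(5-23)K14Ac 50 nM, PBS pH 7.4/0.01% Tween-20, 30 min RT; compound added (max 110 uM), 30 min RT; streptavidin donor/Ni-chelate acceptor beads 10 ug/mL final, 20 min dark; AlphaScreen read.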
PI5P4K alpha inh: qHTS for Inhibitors of phosphatidylinositol 5-phosphate 4-kinase (PI5P4K); Phosphatidylinositol 5-phosphate 4-kinase type-2 alpha (Homo sapiens), P48426; PI5P4Kalpha enzyme, ADP-Glo luminescence, 60 min; stronger effect = lower value; max response, %; 330,000 compounds, 1.2% hits; active = max response of -50% or lower; inconclusive = between -30% and -50%; inactive = -30% or higher; note: value at the top dose of about 77 µM; % is set by controls: 0 for no effect and ±100 for the full control effect
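Controls without substrate or without enzyme flank wells where PI5P4Kalpha converts substrate using 5 microM ATP (final). Incubation lasts 60 minutes at room temperature; ADP formed is read by ADP-Glo luminescence.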
PLK1 PBD inh: qHTS for Inhibitors of PLK1-PDB (polo-like kinase 1 - polo-box domain): Primary Screen | Plk1 PBD binding of FITC phosphopeptide, fluorescence polarization | Potency, µM, for inactives: max response, negative = inhibition, most hits filed as inhibitors | 360,000 compounds, 2.8% hits; note: potency is the fitted concentration of half-maximal effect; series mostly up to about 57 µM; % is set by controls: 0 for no effect and ±100 for the full control effect; nearly all actives have a fitted effect of over 65% in size
Starred values were filed as active, the others as inactive; ? = inconclusive; · = no result given; ! = a repeat was not active; [ ] = another dose, or the depositor's remark. Unless noted, calls come from the whole dose curve; as a rule, active = well fitted curve in the direction sought with a large enough effect; inconclusive = small, poorly fitted or top-dose-only effect, or another doubt; inactive = no such curve, though single readings can be large; an effect the other way counts as inactive or inconclusive.

SMILES	JMJD2A Tudor inh	HP1b binding inh	G9a block	BAZ2B inh	PI5P4K alpha inh	PLK1 PBD inh
COc1cc(C2NC(=O)CCC2[N+](=O)[O-])c(OC)cc1Br (stereo not drawn)	-11%	41%	6%	2%	2	2%
CCC(C)c1ccc(S(=O)(=O)N2CCN(C(C)CC(=O)O)CC2)cc1 (stereo not drawn)	3.5µM*	-27%	7.1µM*	·	1	0%
O=C(O)C(O)c1ccco1 (stereo not drawn)	22µM*	?	11µM*	8.9µM*	-60*	27µM*
COc1ccc(C(=O)CSc2nnc(CCc3ccccc3)n2-c2ccccc2)cc1	56µM*	17%	40µM*	-1%	·	1%
N=c1n(CCN2CCCCC2)c2ccccc2n1CC(O)c1ccc(Cl)c(Cl)c1 (stereo not drawn)	?	25%	18µM*	-10%	·	?
S=c1sc2c(Cl)ncnc2n1-c1ccccc1	1%	26%	45µM*	-23%	-2	-18%
COc1cccc(N=Nc2c(C)[nH]n(-c3ccccc3)c2=O)c1	?	?	7.9µM*	6.3µM*	2	-2%
CCOC(=O)c1c(C)[nH]c(C)c1S(=O)(=O)N1CCN(c2ccc([N+](=O)[O-])cc2)CC1	?	-25%[57 µM]	-11%	?	4	-14%
CCCc1ccccc1OCCNC(C)=O	16µM*	-11%	-7%[59 µM]	-5%	?	3.4µM*
N#CC[C@H](c1ccccc1)N1CCN(Cc2ccccc2)CCC1=O	-13%	43%	14%	-9%	-1	-11%
O=C(CSc1nc(-c2ccccc2)c(-c2ccccc2)[nH]1)NCc1ccco1	40µM*	-19%	?	-29%	·	21µM*
Cc1cc(NC(=O)CCCS(=O)(=O)c2nc(-c3cccs3)cc(C(F)(F)F)n2)no1	-12%	84%	50µM*	-4%	-6	?
CCNC(=O)NC(=O)C(C)Sc1nnc(COc2ccccc2Cl)o1 (stereo not drawn)	?	63%	18µM*	?	-3	-10%
CC1CCC(NC(=O)COC(=O)CSc2ccc(C(N)=O)cc2[N+](=O)[O-])CC1 (stereo not drawn)	-17%	30%	50µM*	-6%	1	-28%
O=C(O)[C@@H](O)[C@@H](O)[C@H](O)C(=O)CO	·	·	25%[59 µM]	·	·	·
O=C(/C=C/c1cccnc1)c1ccc(F)c(F)c1	-4%	24%	40µM*	-16%	1	-16%
COCCN(C(=O)c1ccc(-c2ccc([N+](=O)[O-])cc2)o1)c1c(N)n(CC(C)C)c(=O)[nH]c1=O	-15%	23%	45µM*	-1%	-26	-10%
COc1ccc(CC(=O)NNC(=O)c2ccc(NC(C)=O)cc2)cc1	-11%	-17%	45µM*	-15%	5	-20%
O=C(c1cc2cc([N+](=O)[O-])ccc2oc1=O)n1cccn1	-21%	18%	45µM*	-14%	-9	0%
CCc1ccc(-c2nn(CC(=O)Nc3ccccc3C)c3c2cnc2ccc(C)cc23)cc1	-20%	-9%	13%[59 µM]	-11%	·	·
CCn1c(CNC(=O)Cc2ccc(OC)cc2)n[nH]c1=S	?	48%	?	-22%	-1	10%
CCOc1ccc(CCNS(=O)(=O)c2c(C)nc3sc(C)cn3c2=O)cc1OCC	-3%	61%	-8%[59 µM]	-14%	·	·
COc1ccc(OCC(O)CN2CCN(c3ccc(Cl)cc3)CC2)cc1 (stereo not drawn)	-11%	35%	2%	-13%	1	-5%
COc1ccc(-n2c(COc3cccc(C)c3)n[nH]c2=S)cc1	?	18%	17%[0.501 µM]	-2%	-1	-15%
Cc1ccc(CN2CCN(Cc3ccccn3)CC2CCO)cc1 (stereo not drawn)	-12%	32%	1%	56µM*	9	-4%
SMILES	JMJD2A Tudor inh	HP1b binding inh	G9a block	BAZ2B inh	PI5P4K alpha inh	PLK1 PBD inh
CN(Cc1ccc([N+](=O)[O-])cc1)c1ccccc1	?	-14%[57 µM]	·	·	3	-4%
COc1ccc(NC(=O)CCCc2nnc3n(C(C)C)c(=O)c4sccc4n23)cc1Cl	4%	73%	19%[59 µM]	6%	·	·
CCc1ccc(OCC2c3cc(OC)c(OC)cc3CCN2C(=S)NCCOC)cc1 (stereo not drawn)	?	3%	16µM*	?	2	-9%
O=[N+]([O-])c1ccc(-n2nnnc2-c2ccccc2)cc1	?	-2%	-11%	-2%	-25	11µM*
CN1CCN(c2c(F)cc3c(=O)c(C(=O)O)cn4c3c2SCC4)CC1	-9%	29%	7.9µM*!	?	2	-8%
O=C(Oc1ccc(-c2cnc3ccccc3n2)cc1)c1cc([N+](=O)[O-])ccc1Cl	-4%	16%	28µM*	-12%	-3	-7%
Cc1cccc(N=C2NN=C(c3c(C)[nH]c4ccccc34)CS2)c1	45µM*	-34%	?	?	?	-19%
COc1cccc(N2CCN(CC(=O)Nc3nnc(-c4ccccc4)s3)CC2)c1	89µM*	-20%	-6%[59 µM]	?	8	-2%
Cc1ccc(NC2=Nc3ccccc3CS2)cc1	?	13%	10µM*	0%	3	-5%
Cc1ccc(NC(=O)CN2C(=O)COc3ccc(S(=O)(=O)NC4CCCC4)cc32)cc1N(C)C	-32%	0%	-24%[59 µM]	-25%	·	·
COc1ccc(CNS(=O)(=O)c2ccc(C)cc2)cc1	-2%	58%	·	·	0	-6%
COc1ccc(NC(=O)C2=C(C)Nc3nc(CCCO)nn3C2c2ccc(O)cc2)cc1 (stereo not drawn)	-19%	26%	-4%[59 µM]	0%	·	·
Cc1oc(=O)cc(OCc2ccccc2)c1C	-9%	66%	·	·	-2	-10%
CCOc1ccc(-c2nc(SCC(=O)NCCOC)c(-c3ccc(OC)c(OC)c3)[nH]2)cc1	-29%	-11%	-23%[59 µM]	?	·	·
C/C(=N\NS(=O)(=O)c1ccc(Cl)c([N+](=O)[O-])c1)c1cc2ccccc2o1	?	-9%	?	?	7	?
CN(N=O)C(=O)N[C@H]1C(O)C(O)C(CO)O[C@@H]1O (stereo partly drawn)	·	·	-48%[2.33 µM]	·	·	·
